Laboratory results as given in the supplement of paper PMC4466140.

Columns and labels:
Experiment in all cases: SPOT peptide array binding signal intensity (averaged, normalized) (arbitrary units (background-subtracted, floor 0; scale differs between SH3 domains)); higher = stronger binding of the SH3 domain to the peptide
AgAbp1 = target: AgAbp1
Summary of the method: (§1)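 Binding signal is given in arbitrary units that differ between domains and is the normalized, background-subtracted spot intensity averaged across replicates. Each GST-SH3 fusion from one of four yeast species was made in E. coli BL21(DE3), purified on glutathione Sepharose and incubated at 10 μg/ml overnight at 4°C on cellulose-bound synthetic 15-mer peptides in which cysteines were replaced by serines. Detection used anti-GST antibody, an HRP anti-mouse secondary and luminol, followed by imaging and Genespotter quantification.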

AgBbc1 = target: AgBbc1
Summary of the method: as §1

AgBem1-D1 = target: AgBem1-D1
Summary of the method: as §1

AgBzz1-D1 = target: AgBzz1-D1
Summary of the method: as §1

AgBzz1-D2 = target: AgBzz1-D2
Summary of the method: as §1

AgCyk3 = target: AgCyk3
Summary of the method: as §1

AgFus1 = target: AgFus1
Summary of the method: as §1

AgHof1 = target: AgHof1
Summary of the method: as §1

AgHse1 = target: AgHse1
Summary of the method: as §1

AgLsb1 = target: AgLsb1
Summary of the method: as §1

AgLsb4 = target: AgLsb4
Summary of the method: as §1

AgMyo5 = target: AgMyo5
Summary of the method: as §1

AgNbp2 = target: AgNbp2
Summary of the method: as §1

AgRvs167 = target: AgRvs167
Summary of the method: as §1

AgSho1 = target: AgSho1
Summary of the method: as §1

AgSla1-D1-D2 = target: AgSla1-D1-D2
Summary of the method: as §1

AgSla1-D3 = target: AgSla1-D3
Summary of the method: as §1

CaAbp1-D1 = target: CaAbp1-D1
Summary of the method: as §1

CaAbp1-D2 = target: CaAbp1-D2
Summary of the method: as §1

CaBbc1 = target: CaBbc1
Summary of the method: as §1

CaBem1-D1 = target: CaBem1-D1
Summary of the method: as §1

CaBzz1-D1 = target: CaBzz1-D1
Summary of the method: as §1

CaBzz1-D2 = target: CaBzz1-D2
Summary of the method: as §1

CaCyk3 = target: CaCyk3
Summary of the method: as §1

CaFus1 = target: CaFus1
Summary of the method: as §1

CaHof1 = target: CaHof1
Summary of the method: as §1

CaHse1 = target: CaHse1
Summary of the method: as §1

CaLsb1 = target: CaLsb1
Summary of the method: as §1

CaLsb4 = target: CaLsb4
Summary of the method: as §1

CaMyo5 = target: CaMyo5
Summary of the method: as §1

CaNbp2 = target: CaNbp2
Summary of the method: as §1

CaRvs167 = target: CaRvs167
Summary of the method: as §1

CaRvs167-3 = target: CaRvs167-3
Summary of the method: as §1

CaSho1 = target: CaSho1
Summary of the method: as §1

CaSla1-D1-D2 = target: CaSla1-D1-D2
Summary of the method: as §1

CaSla1-D3 = target: CaSla1-D3
Summary of the method: as §1

ScAbp1 = target: ScAbp1
Summary of the method: as §1

ScBbc1 = target: ScBbc1
Summary of the method: as §1

ScBem1-D1 = target: ScBem1-D1
Summary of the method: as §1

ScBzz1-D1 = target: ScBzz1-D1
Summary of the method: as §1

ScBzz1-D2 = target: ScBzz1-D2
Summary of the method: as §1

ScCyk3 = target: ScCyk3
Summary of the method: as §1

ScFus1 = target: ScFus1
Summary of the method: as §1

ScHof1 = target: ScHof1
Summary of the method: as §1

ScHse1 = target: ScHse1
Summary of the method: as §1

ScLsb1 = target: ScLsb1
Summary of the method: as §1

ScLsb2 = target: ScLsb2
Summary of the method: as §1

ScLsb3 = target: ScLsb3
Summary of the method: as §1

ScLsb4 = target: ScLsb4
Summary of the method: as §1

ScMyo3 = target: ScMyo3
Summary of the method: as §1

ScMyo5 = target: ScMyo5
Summary of the method: as §1

ScNbp2 = target: ScNbp2
Summary of the method: as §1

ScPex13 = target: ScPex13
Summary of the method: as §1

ScRvs167 = target: ScRvs167
Summary of the method: as §1

ScSho1 = target: ScSho1
Summary of the method: as §1

ScSla1-D1-D2 = target: ScSla1-D1-D2
Summary of the method: as §1

ScSla1-D3 = target: ScSla1-D3
Summary of the method: as §1

SpAbp1-D1 = target: SpAbp1-D1
Summary of the method: as §1

SpBbc1 = target: SpBbc1
Summary of the method: as §1

SpBzz1-D1 = target: SpBzz1-D1
Summary of the method: as §1

SpBzz1-D2 = target: SpBzz1-D2
Summary of the method: as §1

SpCyk3 = target: SpCyk3
Summary of the method: as §1

SpHof1 = target: SpHof1
Summary of the method: as §1

SpHof1-2 = target: SpHof1-2
Summary of the method: as §1

SpHof1-3 = target: SpHof1-3
Summary of the method: as §1

SpHse1 = target: SpHse1
Summary of the method: as §1

SpLsb1 = target: SpLsb1
Summary of the method: as §1

SpLsb4 = target: SpLsb4
Summary of the method: as §1

SpMyo1 = target: SpMyo1
Summary of the method: as §1

SpNbp2 = target: SpNbp2
Summary of the method: as §1

SpPex13 = target: SpPex13
Summary of the method: as §1

SpRvs167 = target: SpRvs167
Summary of the method: as §1

SpSla1-D1-D2 = target: SpSla1-D1-D2
Summary of the method: as §1

SpSla1-D3 = target: SpSla1-D3
Summary of the method: as §1

B1: unnamed (peptide)
chain: KDKSRPPRPPPKPLH
SPOT peptide array binding signal intensity (AgAbp1): 917 | SPOT peptide array binding signal intensity (AgBbc1): 282 | SPOT peptide array binding signal intensity (AgBem1-D1): 30 | SPOT peptide array binding signal intensity (AgBzz1-D1): 257 | SPOT peptide array binding signal intensity (AgBzz1-D2): 119 | SPOT peptide array binding signal intensity (AgCyk3): ≤ 0 | SPOT peptide array binding signal intensity (AgFus1): ≤ 0 | SPOT peptide array binding signal intensity (AgHof1): 55.8 | SPOT peptide array binding signal intensity (AgHse1): 27 | SPOT peptide array binding signal intensity (AgLsb1): 7.5 | SPOT peptide array binding signal intensity (AgLsb4): 11.5 | SPOT peptide array binding signal intensity (AgMyo5): ≤ 0 | SPOT peptide array binding signal intensity (AgNbp2): 138 | SPOT peptide array binding signal intensity (AgRvs167): 1.33 | SPOT peptide array binding signal intensity (AgSho1): 71.5 | SPOT peptide array binding signal intensity (AgSla1-D1-D2): ≤ 0 | SPOT peptide array binding signal intensity (AgSla1-D3): 7.5 | SPOT peptide array binding signal intensity (CaAbp1-D1): 298 | SPOT peptide array binding signal intensity (CaAbp1-D2): 780 | SPOT peptide array binding signal intensity (CaBbc1): 240 | SPOT peptide array binding signal intensity (CaBem1-D1): 382 | SPOT peptide array binding signal intensity (CaBzz1-D1): 3930 | SPOT peptide array binding signal intensity (CaBzz1-D2): 748 | SPOT peptide array binding signal intensity (CaCyk3): 23.5 | SPOT peptide array binding signal intensity (CaFus1): ≤ 0 | SPOT peptide array binding signal intensity (CaHof1): ≤ 0 | SPOT peptide array binding signal intensity (CaHse1): 67 | SPOT peptide array binding signal intensity (CaLsb1): 0.5 | SPOT peptide array binding signal intensity (CaLsb4): 158 | SPOT peptide array binding signal intensity (CaMyo5): ≤ 0 | SPOT peptide array binding signal intensity (CaNbp2): 88.5 | SPOT peptide array binding signal intensity (CaRvs167): 8.67 | SPOT peptide array binding signal intensity (CaRvs167-3): 0.5 | SPOT peptide array binding signal intensity (CaSho1): ≤ 0 | SPOT peptide array binding signal intensity (CaSla1-D1-D2): 602 | SPOT peptide array binding signal intensity (CaSla1-D3): 21.5 | SPOT peptide array binding signal intensity (ScAbp1): 670 | SPOT peptide array binding signal intensity (ScBbc1): 8.5 | SPOT peptide array binding signal intensity (ScBem1-D1): ≤ 0 | SPOT peptide array binding signal intensity (ScBzz1-D1): 123 | SPOT peptide array binding signal intensity (ScBzz1-D2): ≤ 0 | SPOT peptide array binding signal intensity (ScCyk3): ≤ 0 | SPOT peptide array binding signal intensity (ScFus1): ≤ 0 | SPOT peptide array binding signal intensity (ScHof1): ≤ 0 | SPOT peptide array binding signal intensity (ScHse1): 24 | SPOT peptide array binding signal intensity (ScLsb1): 121 | SPOT peptide array binding signal intensity (ScLsb2): 1 | SPOT peptide array binding signal intensity (ScLsb3): 1930 | SPOT peptide array binding signal intensity (ScLsb4): 15.5 | SPOT peptide array binding signal intensity (ScMyo3): 29.5 | SPOT peptide array binding signal intensity (ScMyo5): 49.5 | SPOT peptide array binding signal intensity (ScNbp2): 305 | SPOT peptide array binding signal intensity (ScPex13): 103 | SPOT peptide array binding signal intensity (ScRvs167): 45 | SPOT peptide array binding signal intensity (ScSho1): 171 | SPOT peptide array binding signal intensity (ScSla1-D1-D2): 266 | SPOT peptide array binding signal intensity (ScSla1-D3): 11.5 | SPOT peptide array binding signal intensity (SpAbp1-D1): 528 | SPOT peptide array binding signal intensity (SpBbc1): ≤ 0 | SPOT peptide array binding signal intensity (SpBzz1-D1): 366 | SPOT peptide array binding signal intensity (SpBzz1-D2): 16.8 | SPOT peptide array binding signal intensity (SpCyk3): 1 | SPOT peptide array binding signal intensity (SpHof1): ≤ 0 | SPOT peptide array binding signal intensity (SpHof1-2): ≤ 0 | SPOT peptide array binding signal intensity (SpHof1-3): 75.5 | SPOT peptide array binding signal intensity (SpHse1): 21.5 | SPOT peptide array binding signal intensity (SpLsb1): 484 | SPOT peptide array binding signal intensity (SpLsb4): 670 | SPOT peptide array binding signal intensity (SpMyo1): 277 | SPOT peptide array binding signal intensity (SpNbp2): 13.5 | SPOT peptide array binding signal intensity (SpPex13): ≤ 0 | SPOT peptide array binding signal intensity (SpRvs167): 129 | SPOT peptide array binding signal intensity (SpSla1-D1-D2): ≤ 0 | SPOT peptide array binding signal intensity (SpSla1-D3): 3
